Measured values reported in PubChem BioAssay.
Values without a mark were called inactive. For some assays here: Results with a measured potency or affinity are listed apart. Active and inactive are the calls of the source. Unless noted, the rule behind the calls is not given here.

Legend:
[1] = antimalarial activity against Dd2 strain (AID 2302;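 active = growth inhibition above 50% at the single 2 µM test dose, taken to imply half-maximal potency below 2 µM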;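 note: 0% = DMSO untreated growth and 100% = chloroquine plus artemisinin killed control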); details: P. falciparum Dd2 in RBCs, LDH growth readout, 72 h; at 2 µM; active compounds read high
[2] = human hepatoma cell viability loss – ATP luminescence, cytotoxicity control for P. falciparum antimalarial project, primary screen (AID 2303;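 active = inhibition above 50%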;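 note: 0% = DMSO wells and 100% = digitonin-killed cells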); details: HepG2 viability, 24-48 h, at 10 µM, active compounds read high
[3] = biological target: L-lactate dehydrogenase (Plasmodium falciparum (isolate CDC / Honduras)) (UniProt Q27743); experiment: PfLDH activity inhibition – cell lysate, 3D7 strain, counter-screen for P. falciparum growth inhibition project (AID 2304);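 note: 0% = vehicle and 100% = reference inhibitor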; details: P. falciparum 3D7 crude extract, LDH APAD/NBT absorbance; at 2 µM; active compounds read high
L-lactate dehydrogenase (Plasmodium falciparum (isolate CDC / Honduras)), sequence (Q27743 whole entry, looked up): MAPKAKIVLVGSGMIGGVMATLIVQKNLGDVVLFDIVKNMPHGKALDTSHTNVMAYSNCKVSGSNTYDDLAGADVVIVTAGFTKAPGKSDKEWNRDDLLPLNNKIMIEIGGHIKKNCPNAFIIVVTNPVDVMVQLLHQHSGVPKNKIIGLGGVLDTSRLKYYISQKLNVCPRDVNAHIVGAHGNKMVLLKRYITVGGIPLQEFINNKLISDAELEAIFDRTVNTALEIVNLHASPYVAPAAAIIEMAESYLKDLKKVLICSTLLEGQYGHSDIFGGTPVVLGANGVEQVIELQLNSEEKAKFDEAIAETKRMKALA

[4] = inhibition of 3D7 malaria parasite growth – strain 3D7 (AID 2306);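 note: 0% = DMSO wells and 100% = chloroquine plus artemisinin control wells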; details: P. falciparum 3D7 erythrocytic growth, LDH absorbance, 72 h; at 2 µM; active compounds read high
[5] = biological target: Calcium-dependent protein kinase 1 (Plasmodium falciparum (isolate 3D7)) (UniProt P62344); experiment: PfCDPK1 kinase inhibitors, biochemical, TCAMS library (AID 1159585; cut-off not given, nearly all actives have IC50 up to about 0.98 µM;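 note: inhibitors leave more ATP so luminescence rises with inhibition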); details: recombinant PfCDPK1, Kinase-Glo ATP depletion luminescence
Calcium-dependent protein kinase 1 (Plasmodium falciparum (isolate 3D7)), sequence (P62344 whole entry, looked up): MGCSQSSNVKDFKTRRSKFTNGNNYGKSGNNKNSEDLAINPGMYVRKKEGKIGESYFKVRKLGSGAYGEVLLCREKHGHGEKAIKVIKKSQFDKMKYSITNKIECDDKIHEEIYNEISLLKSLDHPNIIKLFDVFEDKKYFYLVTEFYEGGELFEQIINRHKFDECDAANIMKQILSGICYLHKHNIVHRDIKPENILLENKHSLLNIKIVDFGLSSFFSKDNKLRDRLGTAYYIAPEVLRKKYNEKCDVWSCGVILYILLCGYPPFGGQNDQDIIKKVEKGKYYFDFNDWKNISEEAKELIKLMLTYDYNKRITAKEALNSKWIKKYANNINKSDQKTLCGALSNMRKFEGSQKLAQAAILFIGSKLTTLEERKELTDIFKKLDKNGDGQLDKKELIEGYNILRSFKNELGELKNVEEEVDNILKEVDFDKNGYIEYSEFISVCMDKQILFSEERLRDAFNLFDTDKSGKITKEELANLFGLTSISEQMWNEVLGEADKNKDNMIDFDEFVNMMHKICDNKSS

[6] = biological target: Plasmodium falciparum protein kinase 6 (PK6, PF3D7_1337100) (UniProt Q8IDW1); experiment: PfPK6 kinase inhibitors, biochemical, TCAMS library (AID 1159586); details: recombinant PfPK6, Kinase-Glo ATP depletion luminescence
Plasmodium falciparum protein kinase 6 (PK6, PF3D7_1337100), sequence (Q8IDW1 1-305): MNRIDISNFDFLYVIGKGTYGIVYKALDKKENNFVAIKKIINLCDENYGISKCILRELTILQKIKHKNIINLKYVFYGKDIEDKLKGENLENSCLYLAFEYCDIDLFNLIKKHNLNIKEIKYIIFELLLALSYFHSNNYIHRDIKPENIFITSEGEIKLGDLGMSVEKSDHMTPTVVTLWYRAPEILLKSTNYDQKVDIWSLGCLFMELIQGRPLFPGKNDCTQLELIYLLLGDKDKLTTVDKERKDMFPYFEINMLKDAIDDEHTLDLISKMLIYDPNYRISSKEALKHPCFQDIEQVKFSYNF

[7] = biological target: Protein kinase 7 (PK7), Plasmodium falciparum 3D7 (PF3D7_0213400) (UniProt Q7YTF7); experiment: inhibition of Plasmodium PK7 catalytic activity – biochemical, TCAMS antimalarial set, Kinase-Glo luminescence (AID 1159587); details: recombinant PfPK7, Kinase-Glo ATP depletion luminescence
Protein kinase 7 (PK7), Plasmodium falciparum 3D7 (PF3D7_0213400), sequence (Q7YTF7 1-343): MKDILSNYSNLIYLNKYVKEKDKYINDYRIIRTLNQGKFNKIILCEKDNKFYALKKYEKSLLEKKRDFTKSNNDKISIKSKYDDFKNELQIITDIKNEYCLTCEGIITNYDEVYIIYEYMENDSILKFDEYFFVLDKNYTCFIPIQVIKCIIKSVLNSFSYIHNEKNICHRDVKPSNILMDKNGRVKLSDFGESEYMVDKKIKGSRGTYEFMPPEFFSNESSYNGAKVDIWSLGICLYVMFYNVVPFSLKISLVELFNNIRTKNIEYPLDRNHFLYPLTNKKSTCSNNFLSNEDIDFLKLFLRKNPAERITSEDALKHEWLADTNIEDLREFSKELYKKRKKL

[8] = biological target: Calcium-dependent protein kinase 4 (Plasmodium falciparum (isolate 3D7)) (UniProt Q8IBS5); experiment: PfCDPK4 kinase inhibitors, biochemical, TCAMS library (AID 1159588; cut-off not given, nearly all actives have IC50 up to about 0.91 µM); details: recombinant PfCDPK4, Kinase-Glo ATP depletion luminescence
Calcium-dependent protein kinase 4 (Plasmodium falciparum (isolate 3D7)), sequence (Q8IBS5 whole entry, looked up): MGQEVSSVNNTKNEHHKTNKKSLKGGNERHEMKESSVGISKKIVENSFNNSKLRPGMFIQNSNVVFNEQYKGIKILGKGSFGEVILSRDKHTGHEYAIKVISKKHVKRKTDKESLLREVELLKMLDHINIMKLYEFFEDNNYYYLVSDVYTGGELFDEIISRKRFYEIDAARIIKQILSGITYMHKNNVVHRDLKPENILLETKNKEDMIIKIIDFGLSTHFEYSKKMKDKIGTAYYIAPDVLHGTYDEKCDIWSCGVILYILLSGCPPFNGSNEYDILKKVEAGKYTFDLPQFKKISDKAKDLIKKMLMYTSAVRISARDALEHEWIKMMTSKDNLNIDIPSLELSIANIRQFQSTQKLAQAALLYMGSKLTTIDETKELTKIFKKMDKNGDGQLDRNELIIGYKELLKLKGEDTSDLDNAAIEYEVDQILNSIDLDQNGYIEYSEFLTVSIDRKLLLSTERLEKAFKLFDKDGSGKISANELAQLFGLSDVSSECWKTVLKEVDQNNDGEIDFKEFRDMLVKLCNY

| SMILES | growth inhibition [1] | inhibition [2] | inhibition [3] [%] | growth inhibition [4] | outcome [5] | outcome [6] | outcome [7] | outcome [8] |
| --- | --- | --- | --- | --- | --- | --- | --- | --- |
| O=C(Nc1cccc(C(F)(F)F)c1)Nc1ccc(F)c([N+](=O)[O-])c1 | 100% (active) | 43% | -4 | 101% (active) | inactive | inactive | inactive | inactive |
| CC(C)C[C@H](NC(=O)c1ccc(OCCN2CCOCC2)cc1)C(=O)NC(/C=N/N1CCCC1=O)C(C)C (stereo not given in full) | 81% (active) | 3% | -2 | 90% (active) | inactive | inactive | inactive | inactive |
| CCNc1cc(C(=O)N[C@@H](Cc2ccccc2)[C@H](O)CNC(C)(C)CCCC(C)C)cc(N2CCCC2=O)c1 | 81% (active) | -12% | -1 | 100% (active) | inactive | inactive | inactive | inactive |
| CCCc1c(Cl)cc(CNCCCNc2nc3ccncc3[nH]2)cc1Cl | -5% | 23% | -5 | 98% (active) | inactive | inactive | inactive | inactive |
| COc1ccc2cc(-c3nc(-c4c(Cl)cccc4Cl)[nH]c3-c3ccnc(NCCCN4CCCCC4C)c3)ccc2c1 (stereo not given) | 86% (active) | 19% | -1 | 94% (active) | inactive | inactive | inactive | inactive |
| Cc1cccc(Cn2nc(-c3ccccc3)c(N3CCCCC3)cc2=O)c1 | -2% | 29% | 0 | 98% (active) | inactive | inactive | inactive | inactive |
| O=C1COC2(CN1C1CCN(Cc3ccc(O)cc3Cl)C1)c1ccccc1-c1ccccc12 (stereo not given) | 70% (active) | 10% | -1 | 82% (active) | inactive | inactive | inactive | inactive |
| Cc1ccc(OC2CCN(c3ccc(C(=O)NC4CC4)cn3)CC2)cc1 | 75% (active) | 11% | 4 | 87% (active) | inactive | inactive | inactive | inactive |
| CC(C)(Oc1c(C2CCN(CCCCNC(=O)c3ccc(-c4ccc(C#N)cc4)cc3)CC2)ccc2c1CCCC2)C(N)=O | 82% (active) | 34% | 6 | 100% (active) | inactive | inactive | inactive | inactive |
| Cc1cc(Nc2cccc(C(F)(F)F)c2)nc(Nc2cccc(C(F)(F)F)c2)n1 | 73% (active) | -1% | -3 | 100% (active) | inactive | inactive | inactive | inactive |
| Cc1cccc2[nH]c(-c3ccc(-c4cccc(CN5CCC(N)C5)c4)s3)nc12 (stereo not given) | 78% (active) | 16% | 1 | 95% (active) | inactive | inactive | inactive | inactive |
| O=C(COc1cnc2ccccc2n1)Nc1ccccc1Sc1ccc(Cl)cc1 | 100% (active) | 6% | 6 | 100% (active) | inactive | inactive | inactive | inactive |
| CN1CCN(c2ccnc3ccc(NC(=O)N(C)c4ccc(Cl)c(Cl)c4)cc23)CC1 | 85% (active) | 5% | -3 | 100% (active) | inactive | inactive | inactive | inactive |
| COc1ccc(CNC2CCN(C)CC2)cc1-c1ccc(OC)c(S(=O)(=O)NCc2ccccc2)c1 | 95% (active) | 10% | 5 | 99% (active) | inactive | inactive | inactive | inactive |
| CN(C)Cc1ccc(-c2ccc3c(Nc4ccc(Oc5ccccc5)cc4)ccnc3c2)o1 | 100% (active) | 10% | 2 | 101% (active) | inactive | inactive | inactive | inactive |
| CC1(C)N=C(N)N=C(N)N1OCCSc1ccc(Cl)c(Cl)c1 | 95% (active) | 65% (active) | -1 | 96% (active) | inactive | inactive | inactive | inactive |
| Brc1cc(CNCCCNc2nc3ccccc3[nH]2)sc1Br | 21% | 10% | 8 | 100% (active) | inactive | inactive | inactive | inactive |
| O=C(Nc1ccc(OC2CCN(Cc3ccccc3)C2)c(Cl)c1)c1cccs1 (stereo not given) | 96% (active) | 13% | -2 | 97% (active) | inactive | inactive | inactive | inactive |
| CCCCCCN1CCC(NCc2cccc(C#N)c2)CC1 | 9% | 5% | -1 | 97% (active) | inactive | inactive | inactive | inactive |
| COc1cc(SC)c(Br)cc1-c1nc2ccncc2[nH]1 | 9% | 5% | -1 | 91% (active) | inactive | inactive | inactive | inactive |

| SMILES | growth inhibition [1] | inhibition [2] | inhibition [3] [%] | growth inhibition [4] | outcome [5] | outcome [6] | outcome [7] | outcome [8] |
| --- | --- | --- | --- | --- | --- | --- | --- | --- |
| O=S(=O)(NCCN1CCCC1)c1ccc(-c2cccc(CNCc3ccc(F)cc3)c2)cc1F | 36% | 43% | -1 | 97% (active) | inactive | inactive | inactive | inactive |
| Cc1cc(F)ccc1-c1nc(NCCCNCCc2ccccc2)nc2c1ccc(=O)n2-c1c(F)cccc1F | 100% (active) | 36% | -6 | 100% (active) | inactive | inactive | inactive | inactive |
| Cc1cc(C(F)(F)F)n2nc(C(=O)N(Cc3cncn3Cc3ccccc3F)CC3CC3)cc2n1 | 100% (active) | -5% | 1 | 100% (active) | inactive | inactive | inactive | inactive |
| COc1cc(CN2CCC(C(=O)Nc3ccc(-c4cccc(C)c4)cc3)CC2)ccc1O | 85% (active) | 25% | 3 | 100% (active) | inactive | inactive | inactive | inactive |
| NCc1ccc(CNCc2cccc(-c3ccc(-c4nc5ccc(C(F)(F)F)cc5[nH]4)cc3)c2)cc1 | 90% (active) | 13% | -7 | 98% (active) | inactive | inactive | inactive | inactive |
| Cn1ncc2c3c(CCN4CCC(NCc5cc6c(cn5)OCC6)CC4)c(Cl)cnc3ccc21 | 0% | 4% | 2 | 94% (active) | inactive | inactive | inactive | inactive |
| Cc1nc(NCCc2cnc[nH]2)cc(NCc2ccccc2)n1 | 5% | 5% | -2 | 100% (active) | inactive | inactive | inactive | inactive |
| Cc1cc2nc(-c3ccc(C(=O)NCc4cccc(C(F)(F)F)c4)cc3)[nH]c2cc1C | 34% | 4% | -9 | 98% (active) | inactive | inactive | inactive | inactive |
| CC(C)(C)c1ccc(NC(=O)N[C@@H]2CCN(c3ccnc4ccccc34)C2)cc1 | 96% (active) | 23% | 0 | 102% (active) | inactive | inactive | inactive | inactive |
| CCCCCCN1CCC(NCc2ccc(C(F)(F)F)cc2)CC1 | 47% | 11% | -2 | 100% (active) | inactive | inactive | inactive | inactive |
| COc1ccc(N2CCN(CCCCNC(=O)c3ccc(NC(=O)c4cc(C(F)(F)F)cc(C(F)(F)F)c4)cc3)CC2)c(OC)c1 | 99% (active) | 30% | 2 | 100% (active) | inactive | inactive | inactive | inactive |
| Cc1cc(=O)c(-c2ccc(Oc3cccc(OC(F)(F)F)c3)cc2)c(C)[nH]1 | 96% (active) | 13% | -5 | 97% (active) | inactive | inactive | inactive | inactive |
| O=C(NC1CCC(CCN2Cc3cccc(F)c3C2)CC1)c1cccc(-c2cccnc2)c1 (stereo not given) | 82% (active) | 16% | -2 | 98% (active) | inactive | inactive | inactive | inactive |
| CCn1c(Sc2ccc(C#N)c([N+](=O)[O-])c2)nnc1-c1cccc(Cl)c1 | 88% (active) | -5% | -2 | 95% (active) | inactive | inactive | inactive | inactive |
| CCOC(=O)NC1=NC(C)(C)N(OCCCOc2cc(Cl)c(Cl)cc2Cl)C(N)=N1 | 94% (active) | 63% (active) | -2 | 97% (active) | inactive | inactive | inactive | inactive |
| CC(C)COc1cc(C(=O)Nc2cnc3ccccc3c2)ccc1[N+](=O)[O-] | 56% (active) | 19% | -1 | 97% (active) | inactive | inactive | inactive | inactive |
| CCCCCCNC(=O)C1Cc2c([nH]c3cc(Cl)ccc23)C2(CCN(CCC)CC2)N1 (stereo not given) | 18% | 8% | 0 | 92% (active) | inactive | inactive | inactive | inactive |
| CCc1ccnc2c(N3CCCC3=O)cc(C(=O)N[C@@H](Cc3ccccc3)[C@H](O)CNC3CCOCC3)cc12 | 98% (active) | 2% | 4 | 99% (active) | inactive | inactive | inactive | inactive |
| Cc1ccc(NC(C)C(=O)Nc2ccc(C#N)cc2)cc1S(=O)(=O)N1CCCCC1 (stereo not given) | 92% (active) | 11% | 1 | 92% (active) | inactive | inactive | inactive | inactive |
| O=[N+]([O-])c1cccc(Nc2nccc(-c3cnn4ncccc34)n2)c1 | 74% (active) | 33% | -1 | 87% (active) | inactive | inactive | inactive | inactive |
